Measurements as given in PubChem BioAssay (NCATS).
Records with an inconclusive call do not appear. Active and inactive are the calls of the source. Unless noted, the call rests on the fitted dose curve; in most records, active means well fitted curve in the direction sought with a large enough effect; inconclusive means small, poorly fitted or top-dose-only effect, or another doubt; inactive means no such curve, though single readings can be large; an effect the other way counts as inactive or inconclusive.

Tests used:
[1] = target: Calcium and integrin-binding protein 1 (Homo sapiens) (UniProt Q99828); assay: Confirmatory qHTS for Identification of Calcium Integrin Binding Protein 1 (CIB1) Competitor (AID 1508617); further: nearly all actives have a fitted effect of over 65% in size; further: potency means the concentration at half of the fitted maximal effect
Procedure, shortened: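 Compounds at up to 114 uM final met 1 uM GST-tagged CIB1 for 15 min at room temperature (HEPES pH 7.4, 5 mM CaCl2). FITC-labelled alphaIIb peptide, 100 nM, added; polarization read after 15 min more.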

[2] = Validation of Assay for Modulators of Lamin A Splicing (AID 1459; active means well fitted curve in the direction sought with a large enough effect in the signal ratio; the % refers to the signal ratio;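 further: cells exposed to compound for two days before reading; 0% is about no effect; ratio rise marks activators and ratio drop marks inhibitors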)
Procedure, shortened: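 S3 HeLa stably expressing lamin A-EGFP splicing minigene and DsRed2, 600 cells/well in Opti-MEM with 2% FBS, treated 48 h at 37C; laser-scanning cytometry gives GFP/RFP total intensity ratio; ancitabine positive control, 0.5% DMSO vehicle.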

[3] = target: DNA repair nuclease/redox regulator APEX1 (Homo sapiens) (UniProt P27695); assay: qHTS Validation Assay for Inhibitors of the Human Apurinic/apyrimidinic Endonuclease 1 (APE1) (AID 1705;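 further: TAMRA fluorescence gain over two minutes as APE1 cuts a quenched THF abasic duplex; series mostly up to about 57 µM; on the % scale 0 is the no-effect control and ±100 the full control effect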)
Procedure, shortened: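 Fluorogenic double-stranded THF abasic-site substrate (5'-TAMRA/3'-BHQ-2), 50 nM final. Enzyme preincubated with compound 15 min at room temperature, then substrate added. Kinetic fluorescence (ex 525/em 598 nm) read three times at 60 s intervals; activity taken as third-minus-first read difference.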

[4] = Counterscreen for APE1 Inhibitors: Fluorescent Dye Displacement Validation Assay (AID 1707);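 further: plate controls were ThO with dsDNA and no compound for no effect and ThO without dsDNA for full effect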
Procedure, shortened: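 Counterscreen flags promiscuous DNA binders: compounds displacing ThO from duplex DNA (abasic THF site, 50 nM) reduce 540 nm emission (480 nm excitation). ThO 250 nM final; Tris-HCl pH 7.5 with NaCl, MgCl2 and Tween-20.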

[5] = target: Endonuclease 4 (Escherichia coli (strain K12)) (UniProt P0A6C1); assay: Counterscreen for APE1 Inhibitors: qHTS Validation Assay for Inhibitors of Endonuclease IV (AID 1708); further: on the % scale 0 is the no-effect control and ±100 the full control effect
Procedure, shortened: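 The reaction buffer contained 50 mM Tris-HCl pH 7.5, 50 mM NaCl, 2 mM MgCl2, 1 mM DTT and 0.01% Tween-20. Incision of a 50 nM fluorophore/quencher THF substrate by 2 nM enzyme was measured kinetically.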

[6] = qHTS for differential inhibitors of proliferation of Plasmodium falciparum line 3D7 (AID 1876);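 further: parasite growth measured after three days of culture; 0% = vehicle wells and -100% = reference inhibitor wells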
[7] = qHTS for differential inhibitors of proliferation of Plasmodium falciparum line D10 (AID 1877);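 further: parasites grown with compound for 72 h before DNA staining; plate controls were vehicle wells for no effect and reference inhibitor wells for full effect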
[8] = qHTS for differential inhibitors of proliferation of Plasmodium falciparum line Dd2 (AID 1882); conditions: Potency: Plasmodium falciparum Dd2 proliferation inhibition;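 further: series mostly up to about 29 µM; compound exposure of 72 h on infected erythrocytes; plate controls were DMSO vehicle for no effect and 0.29 µM artemisinin for full effect; nearly all actives have a fitted effect of over 65% in size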
Procedure, shortened: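 RBC culture, 0.3% parasitemia / 2.5% Hct final; cpd added by pin tool in DMSO; 72 h, 37 C, 5% CO2; lysis buffer + SYBR Green I, o/n RT dark; FI 485/535; norm. to artemisinin 0.29 uM and DMSO.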

[9] = qHTS Assay for Modulators of Human Peripheral Myelin Protein 22 (PMP22) Expression/Activity (AID 1967; active means well fitted curve in the direction sought with a large enough effect in the signal ratio; the % refers to the signal ratio;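 further: 0% = untreated cells and 100% end not stated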)
Procedure, shortened: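 Mouse MSC80 Schwann cells carrying Pmp22 promoter–green click beetle luciferase plus EF-alpha–red luciferase control, dosed 24 h at 37 °C. Dual-filter luminescence, overlap-corrected; %Activity from green/red ratio normalised to untreated cells, concentration-response curves fitted.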

[10] = target: Ferritin light chain (Equus caballus) (UniProt P02791); assay: qHTS Validation Assay for Identification of Novel General Anesthetics (AID 2323); further: series mostly up to about 77 µM; on the % scale 0 is the no-effect control and ±100 the full control effect
Procedure, shortened: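 Horse-spleen apoferritin (10 uM) in PBS with 50% saturated 1-aminoanthracene; compounds pin-transferred, 10 min at room temperature. Fluorescence read at 380/535 nm, normalized to free 1-AMA and 1-AMA/apoferritin values; four-parameter Hill fit.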

[11] = target: ATP-dependent DNA helicase Q1 (Homo sapiens) (UniProt P46063); assay: qHTS Validation Assay for Inhibitors of RecQ-Like Dna Helicase 1 (RECQ1) (AID 2353);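 further: plate controls were DMSO vehicle for no effect and enzyme-free control for full effect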
Procedure, shortened: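 RECQ1T1 50 nM; forked duplex (20 bp + 30-nt ss tails) 200 nM, ATP 2 mM final; pH 8.0, 2 mM MgCl2, 2.5 ug/ml poly(dI-dC); 15 min compound preincubation; discontinuous kinetic read over 2 h at RT.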

[12] = Validation screen for small molecules that induce DNA re-replication in MCF 10A normal breast cells (AID 463097); further: 0% is about no effect; nearly all actives have a fitted effect of over 60% in size
Procedure, shortened: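 MCF 10A cells exposed to compound 48 hr at 37 C, 5% CO2, then Hoechst-stained 40 min. Laser-scanning imaging of nuclear DNA content (405 nm ex, 500-530 nm em); re-replication scored as rise in nuclei with elevated fluorescence intensity.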

[13] = Quantitative high throughput screen for delayed death inhibitors of the malarial parasite plastid, 96 hour incubation (AID 488745); further: series mostly up to about 29 µM; on the % scale 0 is the no-effect control and ±100 the full control effect; nearly all actives have a fitted effect of over 70% in size
Procedure, shortened: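 Two-generation (96 h) exposure of luciferase-reporter P. falciparum in erythrocytes, 2% hematocrit, 0.1% parasitemia final, 37 C, 5% CO2, RPMI 1640 with 0.5% Albumax. Growth inhibition scored by reduced luminescence.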

[14] = Quantitative high throughput screen for delayed death inhibitors of the malarial parasite plastid, 48 hour incubation (AID 488752); further: on the % scale 0 is the no-effect control and ±100 the full control effect; nearly all actives have a fitted effect of over 65% in size
Procedure, shortened: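 Cultures: infected erythrocytes at final 2% hematocrit and 0.1% parasitemia in Albumax-supplemented RPMI. Parasites express integrated firefly luciferase. Incubation with compound lasts 48 h before luminescent detection of remaining reporter activity.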

[15] = target: M-phase phosphoprotein 8 (Homo sapiens) (UniProt Q99549); assay: qHTS Validation Assay for Inhibitors for MPP8 Chromodomain Interactions with Methylated Histone Tails (AID 488949); further: top concentration of the series differs between compounds; on the % scale 0 is the no-effect control and ±100 the full control effect; nearly all actives have a fitted effect of over 55% in size
Procedure, shortened: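 MPP8 (50 nM) was pre-bound to 50 nM biotinylated H3(1-18)K9me3 peptide in PBS pH 7.4 with 0.01% Tween-20. Compounds were then added for 30 min at room temperature, and complex disruption was read by AlphaScreen with streptavidin donor and nickel-chelate acceptor beads.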

[16] = target: Transient receptor potential cation channel subfamily V member 1 (Homo sapiens) (UniProt Q8NER1); assay: HTS Assay for Compounds that Act as Enhancers of the Vanilloid Receptor 1 (AID 488979); further: 0% is about no effect
Procedure, shortened: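 Calcium influx kinetics via Fluo-8 (480/520 nm) in TRPV1-expressing cells, 2000/well cultured overnight at 35.5C. Compound-alone read 3 min (agonist phase), followed by EC20 capsaicin challenge for 2 min (enhancer phase).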

[17] = target: Thyrotropin receptor (Homo sapiens) (UniProt P16473); assay: qHTS Assay for Antagonists of the Thyroid Stimulating Hormone Receptor (AID 488980); further: series mostly up to about 58 µM; 0% is about no effect
Procedure, shortened: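 TSHR-transfected HEK293 cells (2000/well) in HEPES-buffered HBSS with 70 uM RO 20-1724 were stimulated with 4 nM TSH (EC80, final) in the presence of compound. cAMP was measured by HTRF competition after lysis and 30 min at RT.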

[18] = target: Thyrotropin-releasing hormone receptor (Homo sapiens) (UniProt P34981); assay: qHTS for Small Molecule Agonists and Allosteric Enhancers of Human TRH Receptor: Validation Screen for Agonists (AID 493127;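 active means calcium activation more than 3 SD above the typical response in the agonist read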;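 further: intracellular calcium rise by fluo-8 fluorescence before TRH EC20 addition; 0% is about no effect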); conditions: TRH receptor agonist cell assay; at 2 µM; stronger effect = higher value
Procedure, shortened: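 Kinetic fluorescence assay of agonist-induced calcium release: overnight-plated TRHR cells, room-temperature fluo-8 loading, baseline then compound addition with per-second reads.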

[19] = target: Galactokinase (Homo sapiens) (UniProt P51570); assay: qHTS Validation Assay for Inhibitors of Human Galactokinase (GALK) (AID 493189); further: 0% is about no effect
Procedure, shortened: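 GALK (5 nM) with 35 uM ATP and 100 uM galactose in HEPES pH 8.0 with MgCl2, NaCl, DTT and BSA. Reaction ran 1 h at room temperature. Residual ATP read by Kinase-Glo Plus luminescence.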

[20] = Validation screen for small molecules that induce DNA re-replication in SW480 colon adenocarcinoma cells (AID 504364); further: 0% is about no effect
Procedure, shortened: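 Hoechst-stained SW480 nuclei, imaged at 405 nm excitation after 48 hr compound exposure, were counted for elevated DNA content as the re-replication signal.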

[21] = target: Voltage-gated inwardly rectifying potassium channel KCNH2 (Homo sapiens) (UniProt Q12809); assay: qHTS Assay for Small Molecule Inhibitors of the Human hERG Channel Activity (AID 588834);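 further: top concentration of the series differs between compounds; on the % scale 0 is the no-effect control and ±100 the full control effect; lower thallium flux fluorescence means stronger hERG block; nearly all actives have a fitted effect of over 50% in size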
Procedure, shortened: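 Thallium serves as surrogate for K+ influx through BacMam-delivered hERG in U2OS cells. Compounds are added for about 10 minutes after dye loading; stimulation buffer then starts flux, monitored kinetically on FDSS.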

[22] = qHTS for differential inhibitors of proliferation of Plasmodium falciparum line GB4 (AID 1816); conditions: Potency: Plasmodium falciparum GB4 proliferation inhibition;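 further: potency means the concentration at half of the fitted maximal effect; parasite growth measured after 72 h incubation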
[23] = qHTS for differential inhibitors of proliferation of Plasmodium falciparum line W2 (AID 1883); conditions: Potency: Plasmodium falciparum W2 proliferation inhibition;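 further: potency means the concentration at half of the fitted maximal effect; parasites grown with compound for 72 h before lysis and staining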
[24] = qHTS for differential inhibitors of proliferation of Plasmodium falciparum line HB3 (AID 1886); conditions: Potency: Plasmodium falciparum HB3 proliferation inhibition;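 further: potency means the concentration at half of the fitted maximal effect; parasites grown with compound for 72 h before SYBR Green readout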

Sequence of Calcium and integrin-binding protein 1 (Homo sapiens) (Q99828 whole entry, looked up): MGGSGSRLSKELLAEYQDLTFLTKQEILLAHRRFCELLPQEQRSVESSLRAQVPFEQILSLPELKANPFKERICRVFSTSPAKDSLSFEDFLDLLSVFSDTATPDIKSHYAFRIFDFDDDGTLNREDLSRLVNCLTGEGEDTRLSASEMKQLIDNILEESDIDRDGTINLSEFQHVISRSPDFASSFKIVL
Sequence of Galactokinase (Homo sapiens) (P51570 whole entry, looked up): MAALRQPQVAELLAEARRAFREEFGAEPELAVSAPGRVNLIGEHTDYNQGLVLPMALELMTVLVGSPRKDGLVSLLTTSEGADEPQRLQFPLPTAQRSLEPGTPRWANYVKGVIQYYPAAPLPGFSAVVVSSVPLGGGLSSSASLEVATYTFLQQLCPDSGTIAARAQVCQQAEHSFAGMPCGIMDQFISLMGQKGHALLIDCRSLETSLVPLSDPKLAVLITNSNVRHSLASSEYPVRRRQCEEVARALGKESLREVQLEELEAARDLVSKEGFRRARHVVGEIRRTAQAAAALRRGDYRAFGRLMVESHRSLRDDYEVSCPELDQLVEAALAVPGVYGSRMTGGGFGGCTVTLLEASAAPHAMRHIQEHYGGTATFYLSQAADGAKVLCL
Sequence of ATP-dependent DNA helicase Q1 (Homo sapiens) (P46063 whole entry, looked up): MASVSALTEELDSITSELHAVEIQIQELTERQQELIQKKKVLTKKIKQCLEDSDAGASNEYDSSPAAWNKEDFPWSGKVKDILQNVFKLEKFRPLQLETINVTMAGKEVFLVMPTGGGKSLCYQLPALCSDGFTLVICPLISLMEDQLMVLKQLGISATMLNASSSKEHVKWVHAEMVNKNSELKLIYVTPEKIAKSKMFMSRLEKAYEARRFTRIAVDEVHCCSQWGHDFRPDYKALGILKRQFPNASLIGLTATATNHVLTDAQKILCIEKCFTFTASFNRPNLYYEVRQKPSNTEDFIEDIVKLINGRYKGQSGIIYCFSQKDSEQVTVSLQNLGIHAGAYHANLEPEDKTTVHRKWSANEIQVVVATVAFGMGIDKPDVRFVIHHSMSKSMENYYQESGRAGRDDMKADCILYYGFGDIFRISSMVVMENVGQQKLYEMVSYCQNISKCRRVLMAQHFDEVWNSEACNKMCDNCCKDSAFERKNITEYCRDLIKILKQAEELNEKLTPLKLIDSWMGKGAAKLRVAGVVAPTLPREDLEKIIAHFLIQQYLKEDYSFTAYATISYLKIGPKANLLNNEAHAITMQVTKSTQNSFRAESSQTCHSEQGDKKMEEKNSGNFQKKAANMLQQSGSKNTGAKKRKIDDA
Sequence of Thyrotropin receptor (Homo sapiens) (P16473 whole entry, looked up): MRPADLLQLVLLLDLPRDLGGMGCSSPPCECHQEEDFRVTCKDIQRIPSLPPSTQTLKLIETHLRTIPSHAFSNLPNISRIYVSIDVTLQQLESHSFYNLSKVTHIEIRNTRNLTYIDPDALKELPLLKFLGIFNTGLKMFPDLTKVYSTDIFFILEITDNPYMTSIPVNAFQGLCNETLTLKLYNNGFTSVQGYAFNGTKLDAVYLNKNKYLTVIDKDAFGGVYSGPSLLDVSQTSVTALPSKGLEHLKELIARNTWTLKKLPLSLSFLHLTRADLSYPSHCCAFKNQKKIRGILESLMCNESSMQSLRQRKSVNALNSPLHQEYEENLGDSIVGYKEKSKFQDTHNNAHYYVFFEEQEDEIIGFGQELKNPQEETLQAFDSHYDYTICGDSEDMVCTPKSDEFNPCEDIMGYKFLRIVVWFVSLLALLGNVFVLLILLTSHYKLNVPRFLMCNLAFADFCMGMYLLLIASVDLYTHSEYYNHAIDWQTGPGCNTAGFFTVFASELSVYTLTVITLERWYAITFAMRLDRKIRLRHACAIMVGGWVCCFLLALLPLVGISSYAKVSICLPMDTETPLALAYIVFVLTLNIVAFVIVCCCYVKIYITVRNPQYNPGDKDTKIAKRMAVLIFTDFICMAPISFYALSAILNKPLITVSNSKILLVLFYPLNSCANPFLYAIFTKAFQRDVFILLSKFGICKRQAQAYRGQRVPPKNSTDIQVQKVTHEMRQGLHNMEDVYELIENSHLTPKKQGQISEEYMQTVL
Sequence of Ferritin light chain (Equus caballus) (P02791 2-175 limits assumed): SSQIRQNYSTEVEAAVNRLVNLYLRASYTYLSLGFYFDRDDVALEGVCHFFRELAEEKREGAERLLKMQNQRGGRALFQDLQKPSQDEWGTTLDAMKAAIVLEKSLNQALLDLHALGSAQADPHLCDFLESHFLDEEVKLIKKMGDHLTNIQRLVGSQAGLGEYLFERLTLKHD
Sequence of Transient receptor potential cation channel subfamily V member 1 (Homo sapiens) (Q8NER1 whole entry, looked up): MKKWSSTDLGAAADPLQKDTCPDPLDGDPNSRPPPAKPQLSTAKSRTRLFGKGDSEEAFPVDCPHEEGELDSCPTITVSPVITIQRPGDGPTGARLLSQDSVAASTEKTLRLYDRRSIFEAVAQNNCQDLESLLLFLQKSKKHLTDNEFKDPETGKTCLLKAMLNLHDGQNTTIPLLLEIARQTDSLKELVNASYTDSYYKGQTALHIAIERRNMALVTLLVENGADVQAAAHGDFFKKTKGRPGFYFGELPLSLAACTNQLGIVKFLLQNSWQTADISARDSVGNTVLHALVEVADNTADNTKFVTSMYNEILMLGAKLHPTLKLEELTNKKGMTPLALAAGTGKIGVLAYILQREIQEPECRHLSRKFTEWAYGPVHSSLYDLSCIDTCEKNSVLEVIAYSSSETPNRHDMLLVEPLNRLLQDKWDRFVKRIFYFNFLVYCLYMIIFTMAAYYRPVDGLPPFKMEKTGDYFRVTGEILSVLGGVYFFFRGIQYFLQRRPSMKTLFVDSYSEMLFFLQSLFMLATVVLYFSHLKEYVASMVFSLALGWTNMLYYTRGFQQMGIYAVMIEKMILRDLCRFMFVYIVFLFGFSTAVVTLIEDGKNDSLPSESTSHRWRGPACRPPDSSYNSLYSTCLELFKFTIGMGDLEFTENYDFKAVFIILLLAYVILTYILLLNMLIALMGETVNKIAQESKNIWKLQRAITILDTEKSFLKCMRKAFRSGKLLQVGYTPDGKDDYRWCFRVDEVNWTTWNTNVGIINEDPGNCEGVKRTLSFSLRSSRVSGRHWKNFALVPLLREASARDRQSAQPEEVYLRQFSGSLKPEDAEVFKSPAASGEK
Sequence of M-phase phosphoprotein 8 (Homo sapiens) (Q99549 whole entry, looked up): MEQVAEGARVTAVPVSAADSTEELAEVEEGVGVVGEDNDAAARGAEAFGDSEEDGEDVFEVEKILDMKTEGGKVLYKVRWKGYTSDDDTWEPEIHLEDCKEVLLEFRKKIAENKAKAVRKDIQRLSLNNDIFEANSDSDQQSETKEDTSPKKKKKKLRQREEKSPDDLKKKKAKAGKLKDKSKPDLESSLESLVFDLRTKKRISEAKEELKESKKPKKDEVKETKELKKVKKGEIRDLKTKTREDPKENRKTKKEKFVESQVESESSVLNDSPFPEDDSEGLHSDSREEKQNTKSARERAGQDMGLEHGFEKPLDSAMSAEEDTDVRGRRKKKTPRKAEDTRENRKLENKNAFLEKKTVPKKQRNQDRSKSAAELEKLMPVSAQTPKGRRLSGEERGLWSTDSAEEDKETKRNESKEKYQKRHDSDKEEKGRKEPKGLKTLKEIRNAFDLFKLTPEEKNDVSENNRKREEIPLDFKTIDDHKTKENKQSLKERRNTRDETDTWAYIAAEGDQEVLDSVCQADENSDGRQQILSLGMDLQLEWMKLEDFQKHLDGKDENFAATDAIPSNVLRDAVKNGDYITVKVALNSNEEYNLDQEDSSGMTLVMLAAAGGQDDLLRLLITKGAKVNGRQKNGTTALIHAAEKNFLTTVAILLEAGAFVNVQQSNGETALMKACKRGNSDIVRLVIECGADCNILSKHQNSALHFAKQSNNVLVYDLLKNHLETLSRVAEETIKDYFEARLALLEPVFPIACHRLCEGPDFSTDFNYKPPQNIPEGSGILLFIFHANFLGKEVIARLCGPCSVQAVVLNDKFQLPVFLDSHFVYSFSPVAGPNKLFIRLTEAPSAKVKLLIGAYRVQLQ
Sequence of Thyrotropin-releasing hormone receptor (Homo sapiens) (P34981 whole entry, looked up): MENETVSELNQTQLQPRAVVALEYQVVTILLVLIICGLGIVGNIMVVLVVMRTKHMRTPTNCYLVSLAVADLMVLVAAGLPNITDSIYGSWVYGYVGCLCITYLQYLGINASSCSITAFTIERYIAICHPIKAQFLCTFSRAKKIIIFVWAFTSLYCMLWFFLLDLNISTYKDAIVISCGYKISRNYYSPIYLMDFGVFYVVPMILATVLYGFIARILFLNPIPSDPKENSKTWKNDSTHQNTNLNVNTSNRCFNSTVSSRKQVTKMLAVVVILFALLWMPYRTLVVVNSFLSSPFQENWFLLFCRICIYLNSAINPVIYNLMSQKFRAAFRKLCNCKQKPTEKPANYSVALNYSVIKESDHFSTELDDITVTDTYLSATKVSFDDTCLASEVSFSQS
Sequence of DNA repair nuclease/redox regulator APEX1 (Homo sapiens) (P27695 whole entry, looked up): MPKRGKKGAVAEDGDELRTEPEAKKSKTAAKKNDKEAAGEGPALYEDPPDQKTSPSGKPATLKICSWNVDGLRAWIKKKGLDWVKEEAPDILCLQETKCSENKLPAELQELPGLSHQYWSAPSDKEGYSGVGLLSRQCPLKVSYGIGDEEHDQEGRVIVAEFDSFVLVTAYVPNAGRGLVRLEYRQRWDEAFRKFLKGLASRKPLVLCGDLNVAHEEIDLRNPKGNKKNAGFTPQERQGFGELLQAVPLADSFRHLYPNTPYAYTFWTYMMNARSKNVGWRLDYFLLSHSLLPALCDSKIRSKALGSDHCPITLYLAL

Cc1ccccc1NC(=O)CN1C(=O)N/C(=C\c2cn(-c3cccc(C(=O)O)c3)cn2)C1=O
inactive: Potency [1]

Oc1cccc2cc(N3CCCC3)cnc12
inactive: Potency [1]

CCOc1ccc(CCNC(C)=O)cc1OCC
inactive: Potency [1]

O=C1CCCC2=C1C(c1ncccc1C(F)(F)F)N=C(Nc1nc3ccccc3o1)N2 (stereo unspecified)
inactive: Potency [1]

C[C@H]1CC2[C@@H]3CCC4=CC(=O)C=C[C@]4(C)[C@@]3(Cl)[C@@H](O)C[C@]2(C)[C@@]1(O)C(=O)CO (stereo partly specified)
inactive: outcome [2] | Potency [3] | Potency [4] | outcome [5] | Potency [6] | Potency [7] | Potency [8] | outcome [9] | outcome [10] | Potency [11] | outcome [12] | Potency [13] | Potency [14] | Potency [15] | outcome [16] | outcome [17] | activation [18] 0.25% | outcome [19] | outcome [20] | Potency [21]

COc1ccccc1Nc1cc2ccccc2c(=O)[nH]1
active: Potency [1] 39.8 µM

Nc1ncnc2c1nc(Sc1ccc(Cl)cc1)n2[C@H]1O[C@@H]2COP(=O)(O)O[C@H]2[C@@H]1O
active: Potency [22] 7.94 µM | Potency [23] 10 µM | Potency [24] 10 µM
inactive: outcome [2] | Potency [3] | Potency [4] | outcome [5] | outcome [10] | Potency [11] | outcome [12] | Potency [13] | Potency [14] | Potency [15] | outcome [16] | outcome [17] | activation [18] 1.31% | outcome [19] | outcome [20] | Potency [21]

COC(=O)c1ccc(O)c2ncc(-c3ccc(C(=O)N4CCNCC4)cc3)cc12
inactive: Potency [1]

O=C(NC(c1ccco1)c1cc(Cl)c2cccnc2c1O)c1cccs1 (stereo unspecified)
inactive: Potency [1]
